The nature of assay [1]: Nuclear factor erythroid 2-related factor 2/antioxidant responsive element (Nrf2/ARE) small molecule agonists: qHTS cell viability counter screen in human keratinocytes (AID 1919968; active = well fitted cell-killing curve with a large enough effect in the repeat runs; also: nearly all actives have a fitted effect of over 55% in size). The procedure, abridged: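 After a 5 h attachment period, ARE-reporter keratinocytes were dosed with compounds in DMSO and then cultured 23 h at 37 C. Cell viability came from CellTiter-Fluor signal read after a further 1 h.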
(In qHTS, concentration-response curves come from the screen itself.)

Assay [2] can be described thus: Nuclear factor erythroid 2-related factor 2/antioxidant responsive element (Nrf2/ARE) small molecule agonists: luciferase reporter gene qHTS assay in human keratinocytes (AID 1919969). Also: nearly all actives have a fitted effect of over 35% in size. Also: potency is read from the fitted curve at half-maximal effect.
For assay [3], the target named is Gonadotropin-releasing hormone receptor (Homo sapiens) (UniProt P30968). The assay can be described thus: Human gonadotropin-releasing hormone receptor (GnRHR) small molecule agonists, calcium flux assay in GnRHR-HEK293 cells (AID 1920063). Also: nearly all actives have a fitted effect of over 35% in size. The procedure, abridged:
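We seeded human GnRHR-expressing HEK293 cells for 18 hours, loaded them with calcium dye for an hour at 37 C, added test compounds, and recorded fluorescence intensity kinetically for three minutes.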
For orientation: Calcium assays in cells follow changes in intracellular calcium, usually with a dye or a luminescent sensor.

Assay [4] in a line: G protein-coupled receptor (GPCR) small molecule agonists, calcium flux assay: HEK293 wild type cell line counter screen (AID 1920065). The method, boiled down:
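Calcium-sensitive dye, loaded 1 h at 37 C into cells cultured 18 h, reports compound-evoked calcium release as fluorescence (Ex/Em 480/540), measured over 3 min. Agonist mode; 15-point titrations, triplicate.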

Assay [5] in a line: p53 small molecule agonists, cell-based qHTS assay with human liver microsomes (AID 1963577).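 Also: p53 response element beta-lactamase reporter cells with liver microsomes plus NADPH.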 The procedure, abridged: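 16 h, 37 C exposure of p53RE-bla cells to compounds with human liver microsomes and NADPH (0.5 mg/mL final each); detection via LiveBLAzer mixture, 2 h dark at room temperature.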
Assay [6] is described as follows: p53 small molecule agonists, cell-based qHTS assay with rat liver microsomes (AID 1963578). The method, boiled down:
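With rat liver microsomes and NADPH present (0.5 mg/mL final each), p53RE-bla cells are treated with compound for 16 h at 37 C. LiveBLAzer detection mixture is then applied for 2 h at room temperature in the dark.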

Assay [7] can be described thus: p53 small molecule agonists, cell-based qHTS assay with human liver microsomes: qHTS cell viability counter screen (AID 1963579). Also: nearly all actives have a fitted effect of over 45% in size. The method, boiled down: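 In this multiplexed counter screen, the reporter plates were subsequently treated with CellTiter-Glo so that cell viability, reflected by luminescence, could be recorded for p53RE-bla cells dosed 16 h with compounds under microsomal activation (HLM and NADPH).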

Assay [8] in a line: p53 small molecule agonists, cell-based qHTS assay with rat liver microsomes: qHTS cell viability counter screen (AID 1963580). Also: nearly all actives have a fitted effect of over 45% in size. The procedure, abridged:
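HCT-116 p53RE-bla, 4,000 cells/well, 5 h pre-incubation; cpd + rat liver microsomes 0.5 mg/mL + NADPH 0.5 mg/mL (final); 16 h, 37 C; CellTiter-Glo, 30 min RT; luminescence.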

Assay [9] can be described thus: p53 small molecule agonists, cell-based qHTS assay: qHTS cell viability counter screen (AID 1963581). Also: nearly all actives have a fitted effect of over 45% in size. The procedure, abridged:
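Following 5 h attachment, HCT-116 p53RE-bla cells took up compound for 16 h at 37 C; the reporter was read with B/G FRET substrate (2 h RT), and viability then via CellTiter-Glo ATP luminescence.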

The nature of assay [10]: p53 small molecule agonists, cell-based qHTS assay (AID 1963582; active = well fitted activation curve with a large enough effect in the signal ratio in the repeat runs, not every such curve was filed as active; the % refers to the signal ratio). The method, boiled down:
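In this cell-based concentration-response screen, a p53 response element drives beta-lactamase; cells received DMSO-borne compounds after 5 h culture and were incubated a further 16 h before FRET substrate development.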

The target in assay [11] is 5-hydroxytryptamine receptor 2A (Homo sapiens) (UniProt P28223). As to the kind of experiment: 5-hydroxytryptamine receptor 2A (HTR2A) small molecule agonists, cell-based qHTS assay (AID 1963587). Also: nearly all actives have a fitted effect of over 30% in size. The method, boiled down: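 Kinetic calcium-flux fluorescence (2 min, 1 sec intervals) after compound addition in agonist mode. HTR2A-CHO cells were cultured 18 h, then dye-loaded 1 h at 37 C.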

The target of assay [12] is Muscarinic acetylcholine receptor M1 (Homo sapiens) (UniProt P11229). As to the kind of experiment: Cholinergic receptor muscarinic 1 (CHRM1) small molecule antagonists, cell-based qHTS assay (AID 1963588). Also: nearly all actives have a fitted effect of over 40% in size. The procedure, abridged:
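CHRM1-CHO calcium-flux assay, antagonist mode. Cells were seeded 18 h, dye-loaded 1 h at 37 C and given compound for 5 min at RT, then acetylcholine was added at 50nM. FDSS fluorescence was read 3 min; 15 concentrations, three runs.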

The target is the same in assay [13]. As to the kind of experiment: Cholinergic receptor muscarinic 1 (CHRM1) small molecule agonists, cell-based qHTS assay (AID 1963589). Also: nearly all actives have a fitted effect of over 35% in size. The method, boiled down: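 Measures agonist-induced intracellular calcium rise. Stable human CHRM1 CHO line, 1 h dye load at 37 C, compounds from DMSO, kinetic fluorescence read.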
Assay [14] in a line: cAMP Responsive Elements (CRE) small molecule agonists, cell-based qHTS assay (AID 1963590). The procedure, abridged: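 A CRE-responsive beta-lactamase reporter in HEK 293T cells was used. Treatment ran 3 h at 37 C; detection used LiveBLAzer B/G FRET substrate for 2 h at room temperature.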
The nature of assay [15]: cAMP Responsive Elements (CRE) small molecule antagonists, cell-based qHTS assay (AID 1963591; active = well fitted inhibition curve with a large enough effect in the signal ratio in the repeat runs, not every such curve was filed as active; the % refers to the signal ratio). The procedure, abridged:
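HEK293T cells carrying a CRE-driven beta-lactamase reporter receive compound and NKH477 (0.25 uM final) for 3 h. Fluorescence from LiveBLAzer B/G FRET substrate is read after 2 h at room temperature.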

For assay [16], the target named is Beta-2 adrenergic receptor (Homo sapiens) (UniProt P07550). The assay can be described thus: Adrenergic beta2 receptor (ADRB2) small molecule antagonists, cell-based qHTS assay (AID 1963592). Also: series mostly up to about 92 µM; nearly all actives have a fitted effect of over 50% in size. The procedure, abridged: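 Cells (CHO, stable ADRB2 overexpression) incubated 18-20hr at 37C; compounds added from DMSO; agonist mix (1nM isoproterenol, 100uM IBMX, 25uM Ro-20-1724) added; 0.5hr RT; d2-cAMP and anti-cAMP-cryptate added; 1hr RT; 665/615 nm read.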

Assay [17] shares this target. As to the kind of experiment: Adrenergic beta2 receptor (ADRB2) small molecule agonists, cell-based qHTS assay (AID 1963593).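 Also: CHO cells stably overexpressing human ADRB2.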 The procedure, abridged:
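CHO cells stably over-expressing ADRB2 were plated overnight at 37C, then dosed with compounds plus a stimulation mix containing 100uM IBMX and 25uM Ro-20-1724 for 0.5hr at room temperature. cAMP was measured by HTRF competition, 1hr.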

The target of assay [18] is D(2) dopamine receptor (Homo sapiens) (UniProt P14416). The assay can be described thus: Dopamine D2 receptor (DRD2) small molecule agonists, cell-based qHTS assay (AID 1963594). Also: nearly all actives have a fitted effect of over 35% in size. The method, boiled down:
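cAMP accumulation in DRD2-HEK293 cells measured by HTRF after 1 h detection; compounds added 10 min before NKH477 (200nM […]) forskolin-analogue stimulation, 30 min at room temperature, with Ro20-1724 present at 0.1 mM final.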

Assay [19] deals with 5-hydroxytryptamine receptor 2A (Homo sapiens) (UniProt P28223). The assay can be described thus: 5-hydroxytryptamine receptor 2A (HTR2A) small molecule antagonists, cell-based qHTS assay (AID 1963586). Also: nearly all actives have a fitted effect of over 45% in size. The procedure, abridged: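 Antagonist-mode intracellular calcium assay: DOI (4 nM) added after 5 min compound pre-incubation at room temperature to dye-loaded HTR2A-CHO cells. Fluorescence followed for 3 min, sampled every second.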

In assay [20] the target is D(2) dopamine receptor (Homo sapiens) (UniProt P14416). The assay can be described thus: Dopamine D2 receptor (DRD2) small molecule antagonists, cell-based qHTS assay (AID 1963595; active = well fitted inhibition curve with a large enough effect in the signal ratio in the repeat runs, with a control signal flat; the % refers to the signal ratio). The procedure, abridged:
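In this cell-based antagonist screen, compounds act for 10 min at room temperature before a 30 min challenge with 12 nM quinpirole and 200 nM NKH477. cAMP is quantified by HTRF competition in DRD2-HEK293 cells containing 0.1 mM Ro20-1724.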

The values below come from PubChem BioAssay (Tox21).

The structures appear in SMILES notation. “And” between values parts separate entries of the source, which are not always exact repeats. Equal values may be shown once. Inconclusive results are not listed. The source made the active and inactive calls. Unless noted, calls follow the shape of the full dose curve.

Beta-2 adrenergic receptor (Homo sapiens), sequence (P07550 whole entry, looked up): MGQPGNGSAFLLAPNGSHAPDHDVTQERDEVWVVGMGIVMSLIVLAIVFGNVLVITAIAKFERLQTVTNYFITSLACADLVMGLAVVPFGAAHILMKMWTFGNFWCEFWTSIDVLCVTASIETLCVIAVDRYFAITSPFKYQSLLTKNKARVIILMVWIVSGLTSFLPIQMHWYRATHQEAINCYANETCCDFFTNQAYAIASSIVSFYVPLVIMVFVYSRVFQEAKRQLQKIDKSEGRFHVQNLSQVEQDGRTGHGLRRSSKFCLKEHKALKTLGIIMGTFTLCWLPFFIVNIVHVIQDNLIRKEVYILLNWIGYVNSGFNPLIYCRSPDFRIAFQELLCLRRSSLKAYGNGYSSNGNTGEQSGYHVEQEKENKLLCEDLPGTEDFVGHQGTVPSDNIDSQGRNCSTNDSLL
Muscarinic acetylcholine receptor M1 (Homo sapiens), sequence (P11229 whole entry, looked up): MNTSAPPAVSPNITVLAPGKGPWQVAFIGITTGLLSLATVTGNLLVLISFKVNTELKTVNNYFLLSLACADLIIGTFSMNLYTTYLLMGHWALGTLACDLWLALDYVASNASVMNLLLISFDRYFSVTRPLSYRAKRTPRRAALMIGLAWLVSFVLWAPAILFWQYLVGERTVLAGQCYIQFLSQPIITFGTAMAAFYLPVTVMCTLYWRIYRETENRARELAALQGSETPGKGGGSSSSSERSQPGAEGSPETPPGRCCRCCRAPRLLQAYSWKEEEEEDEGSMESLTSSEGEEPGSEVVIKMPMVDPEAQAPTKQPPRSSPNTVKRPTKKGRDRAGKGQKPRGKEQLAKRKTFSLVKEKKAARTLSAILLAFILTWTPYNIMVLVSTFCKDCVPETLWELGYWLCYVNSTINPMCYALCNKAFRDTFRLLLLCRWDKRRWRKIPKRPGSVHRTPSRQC
5-hydroxytryptamine receptor 2A (Homo sapiens), sequence (P28223 whole entry, looked up): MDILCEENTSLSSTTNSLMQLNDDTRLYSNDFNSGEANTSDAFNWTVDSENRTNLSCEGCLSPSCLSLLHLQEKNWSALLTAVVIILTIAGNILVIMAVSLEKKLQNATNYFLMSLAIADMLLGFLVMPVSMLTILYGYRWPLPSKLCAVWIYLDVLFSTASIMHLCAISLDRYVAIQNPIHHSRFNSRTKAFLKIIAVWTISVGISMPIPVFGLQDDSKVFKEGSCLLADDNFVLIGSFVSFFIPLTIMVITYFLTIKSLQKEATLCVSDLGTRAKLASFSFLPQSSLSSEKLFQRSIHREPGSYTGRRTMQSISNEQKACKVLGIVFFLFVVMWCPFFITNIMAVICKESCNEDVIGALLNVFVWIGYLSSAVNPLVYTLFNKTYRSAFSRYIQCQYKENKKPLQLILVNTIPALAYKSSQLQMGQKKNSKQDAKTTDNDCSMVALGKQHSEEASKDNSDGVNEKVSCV
D(2) dopamine receptor (Homo sapiens), sequence (P14416 whole entry, looked up): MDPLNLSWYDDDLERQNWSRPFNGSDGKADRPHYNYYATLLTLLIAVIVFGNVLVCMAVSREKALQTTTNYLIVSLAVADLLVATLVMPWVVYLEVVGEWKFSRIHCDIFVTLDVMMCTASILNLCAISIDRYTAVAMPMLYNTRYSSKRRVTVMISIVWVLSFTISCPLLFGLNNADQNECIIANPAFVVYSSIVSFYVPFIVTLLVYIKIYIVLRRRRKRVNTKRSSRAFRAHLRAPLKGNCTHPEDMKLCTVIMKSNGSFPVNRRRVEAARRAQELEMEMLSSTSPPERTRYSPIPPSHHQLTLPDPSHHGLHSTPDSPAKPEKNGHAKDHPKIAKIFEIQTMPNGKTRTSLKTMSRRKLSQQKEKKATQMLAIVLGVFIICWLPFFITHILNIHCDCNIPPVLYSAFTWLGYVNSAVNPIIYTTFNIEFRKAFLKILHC
Gonadotropin-releasing hormone receptor (Homo sapiens), sequence (P30968 whole entry, looked up): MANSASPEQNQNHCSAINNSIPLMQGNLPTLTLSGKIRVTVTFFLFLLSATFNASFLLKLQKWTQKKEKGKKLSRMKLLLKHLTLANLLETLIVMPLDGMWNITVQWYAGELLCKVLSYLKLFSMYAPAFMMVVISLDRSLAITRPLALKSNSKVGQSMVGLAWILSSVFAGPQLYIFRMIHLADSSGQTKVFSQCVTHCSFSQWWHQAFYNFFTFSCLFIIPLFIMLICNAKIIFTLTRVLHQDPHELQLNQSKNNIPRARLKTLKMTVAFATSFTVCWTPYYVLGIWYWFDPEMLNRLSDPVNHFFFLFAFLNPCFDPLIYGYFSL

With `C=CC(C)(CCC=C(C)C)OC(=O)CC` (stereo unspecified), the Potency entry in [1], in assay [2], in assay [3], in assay [4], in assay [5] and in [6] was “inactive” throughout. In addition, the Potency result in assay [7], in [8], in [9], in assay [10], in assay [11] and in [12] was “inactive” each time. The Potency entry in assay [13], in assay [14], in assay [15], in [16], in assay [17] and in [18] was “inactive” in each case.
Consider `OCC(CO)(CO)CO`, for which the Potency result in [1], in assay [2], in [3], in [4], in assay [8] and in assay [9] was “inactive” each time. Further, the Potency entry in assay [19], in assay [11], in [12], in assay [13], in assay [14] and in [15] was “inactive” in each case. In addition, the Potency result in assay [16], in [18] and in assay [20] was “inactive” throughout.
As for `O=c1[nH]cnc2[nH]ncc12`, the Potency entry in assay [1], in assay [2], in [3], in assay [4], in assay [7] and in assay [9] was “inactive” each time. The Potency entry in [14], in [15], in [16], in assay [18] and in assay [20] was “inactive” each time.
As for `C(=C\c1ccccc1)/c1ccccc1`, the Potency entry in [1], in assay [2], in assay [3], in assay [4], in [5] and in [6] was “inactive” each time. The Potency entry in assay [7], in [8], in [9], in [19], in assay [11] and in assay [12] was “inactive” each time. Further, the Potency result in assay [13], in [14], in assay [15], in [16], in [17] and in assay [18] was “inactive” in each case.
With `O=C1Nc2ccccc2C1(c1ccc(O)cc1)c1ccc(O)cc1`, the Potency result in assay [1], in assay [3], in assay [4], in assay [7], in [8] and in assay [19] was “inactive” in each case. For the same compound, the Potency result in [11], in assay [12], in assay [13], in [14], in assay [15] and in assay [16] was “inactive” each time. The Potency result in [18] and in [20] was “inactive” each time. For the same compound, the Potency in assay [2] was 386 nM (active) and 841 nM (active).
Regarding `COCCCOc1ccnc(CS(=O)c2nc3ccccc3[nH]2)c1C` (stereo unspecified), the Potency result in assay [1], in assay [3], in assay [4], in assay [5], in assay [6] and in [7] was “inactive” each time. The Potency result in assay [8], in [9], in [14], in [15], in [16] and in assay [17] was “inactive” each time. Besides, the Potency result in assay [18] and in assay [20] was “inactive” throughout. In addition, the Potency in [2] was 30.5 µM (active).
`CCCSSCCC`: the Potency entry in [1], in [2], in assay [3], in [4], in [5] and in [6] was “inactive” each time. Also, the Potency result in assay [7], in [8], in assay [9], in assay [19], in assay [11] and in assay [12] was “inactive” throughout. In addition, the Potency result in assay [14], in assay [17], in [18] and in assay [20] was “inactive” in each case.
As to `O=Cc1ccc([N+](=O)[O-])cc1`, the Potency entry in assay [1], in assay [2], in assay [3], in assay [4], in assay [5] and in [6] was “inactive” throughout. Further, the Potency entry in [7], in assay [9], in [10], in [19], in [11] and in assay [12] was “inactive” throughout. In addition, the Potency entry in [13], in assay [14], in assay [15], in assay [16], in [18] and in assay [20] was “inactive” throughout.
